# Sampled rows, rich in hits. Any-hit rate of the full collection: about 10%.
# FLuc inh = inhibitors of firefly (Photinus pyralis) luciferase | purified P. pyralis luciferase, luminescence, biochemical | actives 2.5% (n = 76,000) | AID 1347043 | Potency, µM (top dose mostly 115 µM), hits mostly inhibitors; also: nearly all actives have a fitted effect of over 65% in size
#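 Luminescence read by CCD imaging after purified firefly luciferase (10nM final) was added to substrate buffer holding 10uM D-luciferin and 10uM ATP, pH 7.5, pre-dosed with compound.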
# HEK293 tox = kills HEK 293 cells; HEK 293 viability, ATP luminescence (CellTiter-Glo), 48-72 h; Potency, µM (series often up to 115 µM), for the others: at the highest dose activity change, negative = cytotoxicity, most hits filed as inhibitors; actives 6.6% (n = 94,000); also: nearly all actives have a fitted effect of over 60% in size
#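 HEK 293 cells seeded at 250 cells/well were exposed to compound for 48 or 72 hr at 37 degree Celsius. Viability taken as ATP content by CellTiter-Glo luminescence.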
# NIH3T3 tox = cytotoxic compounds in NIH 3T3 cells; NIH 3T3 viability, CellTiter-Glo ATP luminescence, 48-72 h; Potency, µM (series often up to 96.7 µM), for inactives: at the highest dose activity change, negative = cytotoxicity, actives largely listed as inhibitors; actives 4.3% (n = 94,000); AID 1345082; also: nearly all actives have a fitted effect of over 55% in size
#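 ATP-dependent luminescence (CellTiter-Glo) served as the viability signal for NIH 3T3 cells treated with compound for 48 or 72 hr at 37 °C.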
# GPT2 inhibitor = GPT2 alanine aminotransferase inhibition | actives 0.25% (n = 100,000) | Potency, µM (series often up to 57.7 µM), for inactives: top-dose activity change, negative = inhibition, most hits filed as inhibitors | AID 1671188 | Recombinant GPT2, coupled pyruvate oxidase/HRP Amplex Red fluorescence; also: nearly all actives have a fitted effect of over 60% in size
#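 Inhibition is scored from Amplex Red fluorescence generated when pyruvate oxidase and HRP act on pyruvate released by GPT2. Reactions contain 10ng/uL enzyme, 250uM a-KG and 2mM L-alanine and run 30 min at room temperature.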
# hNpr1 antagonist = antagonists of human natriuretic peptide receptor Npr1; Potency, µM (top dose mostly 46.3 µM), without a hit: at the top dose activity change, negative = inhibition, actives largely listed as inhibitors; actives 1.6% (n = 76,000); P16066; HEK293 hNpr1 GloSensor cGMP, ANP-stimulated luminescence; calls by dose curve; also: nearly all actives have a fitted effect of over 60% in size
# Target sequence (P16066 whole entry, looked up): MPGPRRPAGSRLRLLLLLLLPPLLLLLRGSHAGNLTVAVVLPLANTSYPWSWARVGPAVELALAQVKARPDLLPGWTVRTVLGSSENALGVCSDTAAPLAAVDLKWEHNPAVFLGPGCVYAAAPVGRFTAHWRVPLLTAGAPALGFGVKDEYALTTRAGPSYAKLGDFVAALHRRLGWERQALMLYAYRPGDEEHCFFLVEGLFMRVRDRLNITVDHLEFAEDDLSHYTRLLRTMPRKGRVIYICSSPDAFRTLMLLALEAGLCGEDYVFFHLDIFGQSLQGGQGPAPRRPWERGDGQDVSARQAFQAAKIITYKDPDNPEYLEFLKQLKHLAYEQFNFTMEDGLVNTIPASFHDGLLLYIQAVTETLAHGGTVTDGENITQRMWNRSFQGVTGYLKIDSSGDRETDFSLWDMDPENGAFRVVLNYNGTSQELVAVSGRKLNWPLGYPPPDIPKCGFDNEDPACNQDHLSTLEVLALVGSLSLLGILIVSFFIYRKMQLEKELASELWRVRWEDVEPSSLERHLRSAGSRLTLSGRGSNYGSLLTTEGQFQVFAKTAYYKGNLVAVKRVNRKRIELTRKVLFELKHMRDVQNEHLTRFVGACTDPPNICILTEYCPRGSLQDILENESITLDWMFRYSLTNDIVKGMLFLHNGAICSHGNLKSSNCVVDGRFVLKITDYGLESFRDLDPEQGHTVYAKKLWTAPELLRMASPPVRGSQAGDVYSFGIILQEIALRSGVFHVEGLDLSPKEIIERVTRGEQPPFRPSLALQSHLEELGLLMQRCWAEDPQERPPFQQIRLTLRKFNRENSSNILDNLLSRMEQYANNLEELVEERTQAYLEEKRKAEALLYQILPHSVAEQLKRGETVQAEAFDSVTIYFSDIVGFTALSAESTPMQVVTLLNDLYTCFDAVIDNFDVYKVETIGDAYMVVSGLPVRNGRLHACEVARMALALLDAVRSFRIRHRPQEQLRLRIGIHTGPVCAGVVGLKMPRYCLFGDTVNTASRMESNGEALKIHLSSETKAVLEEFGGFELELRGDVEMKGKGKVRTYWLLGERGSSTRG
#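 HEK293 cells stably expressing human Npr1 and cGMP GloSensor pGS-40F, loaded 2 h with 2% GloSensor reagent, given compound 30 min at room temperature. Luminescence read before and 20 min after 0.1 nM hNppA.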
# Active calls of the source: *; i = inactive; ? = inconclusive; . = no result given; [ ] = remark or other dose. Unless noted, calls follow the shape of the dose curve; as a rule, active = well fitted curve in the direction sought with a large enough effect; inconclusive = small, poorly fitted or top-dose-only effect, or another doubt; inactive = no such curve, though single readings can be large; an effect the other way counts as inactive or inconclusive. % is scaled to controls: 0 for no effect and ±100 for the full control effect; potency is read from the fitted curve at half-maximal effect.
SMILES,FLuc inh,HEK293 tox,NIH3T3 tox,GPT2 inhibitor,hNpr1 antagonist
O=C([C@@H]1C[C@H](c2ccc(F)cc2)N(Cc2ccccc2Cl)C1)N1CC(O)C1,i,70.8µM*,89.1µM*,-8.4%[88.5 µM],-12.6%[70.6 µM]
COc1ccccc1-c1cnc(Nc2cncnc2)c2c1CCO2,i,?,?,?,0.8%[70.6 µM]
COCC(=O)N1CCCN(CCc2ccccc2)c2ccccc21,i,35.5µM*,-29.1%,i,-12.0%
O=C(Cc1cccc(C(F)(F)F)c1)N1CCCc2ncc(C(=O)N3CCCC[C@@H]3c3ccccc3)cc21,i,79.4µM*,?,-11.3%,?
O=C(CNC(=O)c1cccc(-c2ccc(C(F)(F)F)cc2)c1)NCc1ccccc1,.,?,?,0.2%,.
CSc1ccc(-c2cccc(C(=O)NCCNC(=O)c3ccccc3C)c2)cc1,.,25.1µM*,-42.3%,-20.7%,.
CCn1nccc1C(=O)N1CCCCC1c1noc(COc2ccc(C)cc2)n1 (stereo unspecified),.,?,?,2.4%,.
COc1ccc(N2CCN(C(=O)Cn3c(-c4cccc(Cl)c4)nc(C)c(CCO)c3=O)CC2)cc1,i,44.7µM*,-13.5%,1.3%,-13.1%
COc1cc(CNC(=O)c2cc(-c3cccc(N(C)C)c3)cc3ncn(C)c23)ccn1,?,70.8µM*,?,i,4.0%[70.6 µM]
CCCCN1C(=O)C2(CCN(C(=O)CC(C)(C)C)CC2)Nc2ccccc21,i,?,?,-14.8%,-3.9%
Cn1ncc2c(C(=O)NCc3ccc(F)c(F)c3)cc(C(C)(C)C)nc21,.,56.2µM*,?,i,.
CSc1ccc(-c2cccc(C(=O)NCC(=O)NCc3cccnc3)c2)cc1,.,22.4µM*,?,i,.
COCc1ccc(CN2CCC(Oc3ccc(C(=O)NC4CCCC4)cc3Cl)CC2)o1,i,35.5µM*,?,1.0%,-17.1%
COc1ccc(-c2nc(-c3c(C)noc3C)cc3c2cc(C)n3C)cn1,i,?,?,?,-12.2%[70.6 µM]
COCCN1CCCCCC(O)c2cc(C(=O)N(C)Cc3ccc(N4CCCCC4)cc3)ccc21 (stereo unspecified),i,?,39.8µM*,?,-24.4%
O=C(c1ccc(C(F)(F)F)cc1)N1CCC2(CC1)C(=NC1CCCCC1)NC(=O)N2c1cc(F)cc(F)c1,.,0.2%,?,?,.
Cn1ncc2c(C(=O)NCC(F)(F)F)cc(C(C)(C)C)nc21,.,?,?,i,.
COc1ccc(-c2cc(N3CCCN(C(=O)c4cc(OC)cc(OC)c4)CC3)n[nH]2)cc1,i,?,-25.0%,-29.6%,-15.3%
CCN(CC)C(=O)CCc1c(C)nn(-c2cccc(C)c2)c1Oc1ccc(F)cc1F,i,25.1µM*,35.5µM*,0.5%,-26.7%
CC(C)(Oc1nn(CC2CCOCC2)c2ccccc12)C(=O)NCCc1ccccc1,i,100µM*,?,-18.1%[88.5 µM],-9.9%[70.6 µM]
CCCc1noc(-c2cn(C3CCN(C(=O)c4cccc(F)c4)CC3)nn2)n1,i,-13.1%,35.5µM*,i,0.0%
COc1ccc(C(=O)NC[C@@H]2C=C(C)[C@H](CC(=O)O)C[C@H]2C(C)C)cc1,i,-6.9%[172 µM],35.5µM*,i,1.7%[70.6 µM]
COc1cc(OC)cc(C(=O)N2CCN(c3cc(-c4ccc(Cl)cc4)[nH]n3)CC2)c1,i,?,35.5µM*,i,?
NCc1ccccc1Oc1ccc(F)c(Cl)c1,.,?,?,-21.7%[88.5 µM],.
CCn1c2c(c(=O)n1-c1ccccc1)CCN(C(=O)C1CCC1)C2,i,-7.7%[172 µM],?,-3.5%[88.5 µM],-21.7%[70.6 µM]
SMILES,FLuc inh,HEK293 tox,NIH3T3 tox,GPT2 inhibitor,hNpr1 antagonist
O=C1NCc2ccccc2CC12CCN(Cc1ccccc1C(F)(F)F)C2 (stereo unspecified),.,?,?,i,.
CC(C)N1CC(C(=O)NCCc2cccc(F)c2)NC1=O (stereo unspecified),.,?,?,3.5%[88.5 µM],.
CC1(COc2ccccc2)COc2ccc(C(=O)NCc3ccncc3)cc2N1 (stereo unspecified),i,?,?,i,?
COC(=O)[C@@H]1Cc2c([nH]c3ccccc23)[C@H]2C[C@@H](NCCN3CCOCC3)C[C@@H](c3ccc(C(F)(F)F)cc3)N21,i,7.94µM*,14.1µM*,-17.9%,?
COCCCNC(=O)c1ccc2nnc(-c3ccoc3)n2c1,.,i,-12.3%[138 µM],i,.
COc1ccc2nc3n(c2c1)[C@@H](CNCc1cnc2ccccc2c1)COC3,i,-27.2%[172 µM],-25.4%[138 µM],-3.8%[88.5 µM],-14.7%[70.6 µM]
O=C(c1cnc2n[nH]c(-c3ccccc3)c2n1)N1CCN(c2ccccn2)CC1,i,70.8µM*,?,-12.0%[88.5 µM],-13.4%[70.6 µM]
CCN1c2cc(C(=O)NCc3ccc(OC)c(OC)c3)ccc2C(=O)N2CCCCCC21 (stereo unspecified),i,44.7µM*,?,i,-9.5%
O=C1c2c(nc(COc3cc(F)cc(F)c3)n2Cc2ccccc2)NCCN1Cc1ccccc1,i,25.1µM*,25.1µM*,-0.8%,-30.0%
CCc1nn(-c2ccccc2)c(Oc2ccc(C)cc2)c1CCC(=O)N1CCSCC1,i,39.8µM*,?,-14.6%,-3.9%
Cc1cc(C(=O)N2CCCCCC2c2nnc(-c3ccccc3)o2)n(C)n1 (stereo unspecified),i,?,-21.9%,i,2.9%
O=C(NCc1cccs1)C1CCCN(Cc2cccc(-c3cccs3)c2)C1 (stereo unspecified),.,44.7µM*,39.8µM*,i,.
C[S+](=O)([O-])N1Cc2ccccc2CC2(CCCCN2CC2CCOCC2)C1 (stereo unspecified),.,-7.3%,-6.9%,-1.4%,.
COCc1cc(NCc2cccnc2Oc2cccc(C(F)(F)F)c2)ncn1,i,50.1µM*,-31.7%,4.1%,-7.3%
Cn1ncc2c(C(=O)NCc3ccc(Cl)cc3)cc(-c3ccsc3)nc21,.,35.5µM*,31.6µM*,-6.0%,.
O=C(Cc1cccc(F)c1)N1CCC(Oc2ccccc2-c2nc(C3CC3)no2)C1 (stereo unspecified),i,?,?,i,-4.9%

# Screening results as filed in PubChem BioAssay.
